# Where a name gives a salt, the structure may show the parent alone.
# Legend:
# Assay in all cases: Euclidean distance of Cell Painting phenotypic profile (signed KS, 77 features) to DMSO centroid (dimensionless distance); 5 or 10 uM (library dependent); higher = stronger phenotypic change vs DMSO (phenoactivity)
# Details in all cases: 48 h
# 786-O = system: 786-O
# Summary of the method: (§1)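 Phenoactivity is computed as Euclidean distance to the median vehicle profile. The profiles, drawn from 77 Harmony features scored as signed Kolmogorov-Smirnov statistics versus same-plate vehicle wells, were corrected for plate position, correlation-weighted and replicate-averaged at the top dose. Stained cells were imaged confocally at 20X (9 fields/well) after 48 h with library compounds at 10 or 5 uM, 0.1% DMSO final, in five cancer lines and a healthy fibroblast line.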
# A549 = system: A549
# Summary of the method: as §1
# DU145 = system: DU145
# Summary of the method: as §1
# FB = system: FB
# Summary of the method: as §1
# HEPG2 = system: HEPG2
# Summary of the method: as §1
# OVCAR4 = system: OVCAR4
# Summary of the method: as §1
Compound,Euclidean distance (786-O),Euclidean distance (A549),Euclidean distance (DU145),Euclidean distance (FB),Euclidean distance (HEPG2),Euclidean distance (OVCAR4)
O=S1(=O)CCN(CN2CCS(=O)(=O)NC2)CN1 [Taurolidine],1.32,0.797,0.913,1.04,0.654,1.46
CC(C)(C)c1[nH]cnc1/C=c1\[nH]c(=O)/c(=C/c2ccccc2)[nH]c1=O [Plinabulin (NPI-2358)],3.18,3.25,4.17,2.89,4.1,2.86
CC1CS(=O)(=O)CCN1/N=C/c1ccc([N+](=O)[O-])o1 (configuration not stated) [Nifurtimox],1.55,0.675,1.08,0.936,1.04,1.33
CCN(CC)CCCC(C)Nc1c2ccc(Cl)cc2nc2ccc(OC)cc12 (configuration not stated) [Quinacrine 2HCl],3.59,4.6,2.81,5.56,4.32,3.92
Cc1cnc(C(=O)N[C@H]2CCCCC/C=C\[C@@H]3C[C@@]3(C(=O)NS(=O)(=O)C3CC3)NC(=O)[C@@H]3C[C@@H](Oc4nc5ccccc5c5ccccc45)CN3C2=O)cn1 [Paritaprevir (ABT-450)],1.48,1.53,1.52,1.17,0.513,1.39
CNC(=O)[C@H](Cc1ccccc1)NC(=O)[C@H](CC(C)C)[C@H](CSc1cccs1)C(=O)NO [Batimastat (BB-94)],1.52,1.51,1.25,1.68,2.06,1.53
COC(=O)N(C)c1c(N)nc(-c2nn(Cc3ccccc3F)c3ncccc23)nc1N [Riociguat (BAY 63-2521)],1.1,0.74,0.825,1.34,0.598,0.876
O=C(O)c1cc(=O)c2ccccc2o1 [Chromocarb],1.02,0.437,0.751,1.04,0.887,0.727
O=c1ccc2ccc(OCCCCN3CCN(c4cccc5sccc45)CC3)cc2[nH]1 [Brexpiprazole],1.47,1.82,2.84,1.52,2.28,1.15
CN(C)CCCN1c2ccccc2CCc2ccc(Cl)cc21 [Clomipramine HCl],1.08,0.845,1.4,1.93,1.92,1.77
CC(C)NCC(O)c1ccc(O)c(O)c1 (configuration not stated) [Isoproterenol sulfate dihydrate],1.03,0.632,2.58,1.23,0.763,0.894
Cc1ccc(NCCCc2ccccc2)c(N)c1,0.637,0.572,0.826,0.816,0.57,0.53
CN1CCCN=C1/C=C/c1cccc(O)c1 [Oxantel Pamoate],0.869,0.907,0.598,0.7,0.882,0.824
CN1CCN(CCCN2c3ccccc3Sc3ccc(Cl)cc32)CC1 [Prochlorperazine dimaleate salt],1.84,2.24,1.63,2.19,2.85,1.67
Cc1c(OCC(F)(F)F)ccnc1C[S@@+]([O-])c1nc2ccccc2[nH]1 [Dexlansoprazole],0.708,0.614,0.925,1.52,0.629,1.1
Oc1ccc(-c2nc(-c3ccc(F)cc3)c(-c3ccncc3)[nH]2)cc1,1.58,0.841,1.39,1.38,2.99,2.17
Cc1c(Cn2c(C)nc3c(C(=O)O)cc(N4CCOCC4)cc32)cccc1C(F)(F)F,2.39,1.14,1.28,1.21,0.982,1.33
Cn1c(=O)c2[nH]cnc2n(C)c1=O [Aminophylline],1.11,1.06,0.75,0.798,0.585,0.841
COc1cc2nccc(Oc3ccc(NC(=O)C4(C(=O)Nc5ccc(F)cc5)CC4)cc3)c2cc1OC [Cabozantinib malate (XL184)],1.85,2.98,1.3,2.84,1.89,2.25
CC(C)(C)NC(=O)N[C@H](C(=O)N1C[C@H]2[C@@H]([C@H]1C(=O)NC(CC1CCC1)C(=O)C(N)=O)C2(C)C)C(C)(C)C (some centres not stated) [Boceprevir],1.48,0.973,1.59,1.13,0.545,1.45
O=c1c(O)c(-c2cc(O)c(O)c(O)c2)oc2cc(O)cc(O)c12 [Myricetin],0.872,2.24,2.15,1.76,1.1,2.1
CN1CCC(CNc2ccc3ncc(-c4cccc(OC(F)(F)F)c4)n3n2)CC1 [SGI-1776 free base],2.39,3.26,1.73,3.26,4,1.54
O=C(O)/C=C/c1ccc(O)cc1 [p-Coumaric Acid],1.47,0.995,0.894,0.846,1.05,0.854
CC(=O)OCC1=C(C(=O)O)N2C(=O)[C@@H](NC(=O)CSc3ccncc3)[C@H]2SC1 [Cephapirin Benzathine],1.51,0.954,0.791,1.16,0.75,0.965

Compound,Euclidean distance (786-O),Euclidean distance (A549),Euclidean distance (DU145),Euclidean distance (FB),Euclidean distance (HEPG2),Euclidean distance (OVCAR4)
CN(C)CCC=C1c2ccccc2CCc2ccccc21 [Amitriptyline HCl],1.34,1.54,1.54,1.52,1.48,1.99
CC/C(=C(\c1ccc(O)cc1)c1ccc(OCCN(C)C)cc1)c1ccccc1 [4-Hydroxytamoxifen],3.21,2.74,2.16,2.61,4.31,2.89
CCCc1nn(C)c2c(=O)[nH]c(-c3cc(S(=O)(=O)N4CCN(C)CC4)ccc3OCC)nc12 [Sildenafil],1.51,0.754,0.716,1.08,0.767,1.17
COc1ccc(C[C@H](N)C(=O)N[C@H]2[C@@H](O)[C@H](n3cnc4c(N(C)C)ncnc43)O[C@@H]2CO)cc1 [Puromycin 2HCl],6.42,3.8,4.87,6.23,4.76,6
CC(N/C(=N\C#N)Nc1ccncc1)C(C)(C)C (configuration not stated) [Pinacidil],1.01,0.907,2.42,1.15,0.55,1.54
CC1(C)O[C@@H]2C[C@H]3[C@@H]4C[C@H](F)C5=CC(=O)C=C[C@]5(C)[C@@]4(F)[C@@H](O)C[C@]3(C)[C@]2(C(=O)CO)O1 [Fluocinolone Acetonide],1.43,1.77,2,2.02,0.86,2.22
COc1cc(NC(C)CCCN)c2ncccc2c1 (configuration not stated) [Primaquine Diphosphate],0.845,2.02,1.16,2.24,2.3,1.51
Clc1ccc(Cn2c(CN3CCCC3)nc3ccccc32)cc1 [Clemizole],1.07,0.265,1.22,0.972,0.65,0.648
CCOc1ccc(Cc2cc([C@]34OC[C@](CO)(O3)[C@@H](O)[C@H](O)[C@H]4O)ccc2Cl)cc1 [Ertugliflozin],1.45,0.762,1.22,0.862,0.465,1.23
Nc1nc2c(ncn2COC(CO)CO)c(=O)[nH]1 [Ganciclovir],1.56,0.816,0.888,1.25,0.883,3.37
OC[C@H]1O[C@H](O[C@H]2O[C@H](CO)[C@@H](O)[C@H](O)[C@H]2O)[C@H](O)[C@@H](O)[C@@H]1O [D-(+)-Trehalose dihydrate],0.894,1.33,1.15,1.04,0.672,1.09
C[C@]12CC[C@@H]3c4ccc(OS(=O)(=O)O)cc4CC[C@H]3[C@@H]1CCC2=O [Estropipate],0.946,0.41,0.686,0.891,0.623,1.17
C[C@@H](C(=O)Nc1ccc(Cl)cc1)C1CCC(c2ccnc3ccc(F)cc23)CC1 (some centres not stated),1.84,2.05,1.38,1.29,1.93,1.69
OCc1cc(C(O)CNCCCCCCOCCCCc2ccccc2)ccc1O (configuration not stated) [Salmeterol Xinafoate],1.27,1.68,1.58,2.11,2.19,1.28
Cc1ccc(Cl)c(Nc2ccccc2C(=O)O)c1Cl [Meclofenamate Sodium],1.09,1.34,1.66,1.48,0.74,1.94
CC1(C)S[C@@H]2[C@H](NC(=O)[C@H](N)c3ccccc3)C(=O)N2[C@H]1C(=O)O [Ampicillin Trihydrate],1.3,1.2,0.921,0.762,0.667,1.53
O=C(NS(=O)(=O)c1ccc(Br)s1)c1ccc(Cl)cc1Cl [Tasisulam],1.38,0.993,1.21,0.939,1.22,1.66
O=C(NCCS(=O)(=O)c1ccc(C(F)(F)F)cn1)c1ccc(Cl)cc1,0.975,1.54,1.57,0.817,0.723,1.18
NC(=O)c1ccc(OCCCN2CC3CCCC3C2)cc1 (configuration not stated),1.32,1.16,1.39,1.36,0.495,1.23
CCCCC[C@H](O)/C=C/[C@H]1[C@H](O)CC(=O)[C@@H]1C/C=C\CCCC(=O)O [Prostaglandin E2 (PGE2)],1.77,0.85,0.915,1.08,0.522,1.33
O=c1c(-c2ccc(O)cc2)coc2cc(O)cc(O)c12 [Genistein],1.75,1.52,1.14,1.28,0.498,1.13
CN(C)C(=O)COC(=O)Cc1ccc(OC(=O)c2ccc(NC(=N)N)cc2)cc1 [Camostat Mesilate],1.16,0.62,1.08,0.645,0.823,1.71
Cc1cc(C#N)cc(C)c1Oc1nc(Nc2ccc(C#N)cc2)nc(N)c1Br [Etravirine (TMC125)],1.93,2.85,1.7,0.981,2.06,1.73

# — the supplement of paper PMC10127200
